{"source": "ChEMBL document CHEMBL3988442", "about": "“University of Dundee, Small-Polar-MMV Screening Library” (2021)", "note": "In all, about 48,000 compounds went through this assay and about 13,000 (27%) showed an effect of 50% or more. Some of the results follow.", "data": [{"system": "Wolbachia pipientis", "assay": "Anti-Wolbachia Cell-Based Screen", "assay_type": "functional", "design": "scale not given: in the data most compounds retested in dose-response had high values", "settings": "5 µM", "units": {"Percent Effect": "%"}, "values": [{"smiles": "CNC(=O)C1CCN(C(=O)c2cccn2Cc2cccs2)CC1", "Percent Effect": 0.5999}, {"smiles": "COc1ccc(CN2CCC3(CC2)CC(c2cccnc2)CO3)cc1.O=C(O)C(F)(F)F.O=C(O)C(F)(F)F", "note": "(centres undefined)", "Percent Effect": 103.1}, {"smiles": "COCCC1CN(Cc2cn(CCC(N)=O)c3ccccc23)CCO1", "note": "(centres undefined)", "Percent Effect": -2.901}, {"smiles": "CC(C)c1nc(C2CCCN(c3cnc4ccccc4n3)C2)no1", "note": "(centres undefined)", "Percent Effect": 3.044}, {"smiles": "COc1ccc(F)c(NCC(C)(C)S(C)(=O)=O)c1", "Percent Effect": 34.79}, {"smiles": "O=C(O)C(F)(F)F.c1coc(CN2CCO[C@H]3[C@H](OCC4CC4)CC[C@@H]32)c1", "Percent Effect": 120.5}, {"smiles": "CC(C)n1ccnc1C1CCCN(c2ccccn2)C1", "note": "(centres undefined)", "Percent Effect": 3.899}, {"smiles": "CCCc1nc(CN2CCCC2Cn2cncn2)cs1", "note": "(centres undefined)", "Percent Effect": 0.1257}, {"smiles": "O=c1[nH]c2nc(NC3CC3)ncc2c(=O)n1-c1ccc(F)cc1", "Percent Effect": 8.247}, {"smiles": "CC(=O)N1CCC(c2nccnc2Nc2ncc(C)s2)CC1", "Percent Effect": 69.11}, {"smiles": "CCN1CCCC(C)(C(=O)NCc2nncn2CCc2ccccc2)C1", "note": "(centres undefined)", "Percent Effect": 118.3}, {"smiles": "O=C(NCC1CC1)C1=NOC2(CCN(S(=O)(=O)c3cccs3)C2)C1", "note": "(centres undefined)", "Percent Effect": 6.398}, {"smiles": "CCCc1n[nH]c(C2CN(CCNS(=O)(=O)CC)CCO2)n1", "note": "(centres undefined)", "Percent Effect": 14.03}, {"smiles": "Cc1nn(C(C)(C)C)c(=O)n1CC(=O)NCC(F)(F)F", "Percent Effect": 1.676}, {"smiles": "CC(C)(C)C(=O)NCc1cnn2ccccc12", "Percent Effect": -7.626}, {"smiles": "O=C(CSc1ccc2c(c1)OCCO2)NS(=O)(=O)c1cccs1", "Percent Effect": 5.144}, {"smiles": "Cc1cccc(CN2CCC3(CC2)CC(c2cccnc2)C(=O)N3C)n1.O=C(O)C(F)(F)F.O=C(O)C(F)(F)F", "note": "(centres undefined)", "Percent Effect": 108}, {"smiles": "Cc1ccc(N2CCCC(NCc3ccc(C)o3)C2)nn1", "note": "(centres undefined)", "Percent Effect": 12.24}, {"smiles": "CC1(C)CCC(C(=O)N2CCCO2)c2ccccc21", "note": "(centres undefined)", "Percent Effect": 6.18}, {"smiles": "OC(COCc1ccccc1Cl)CN1CC(n2cccn2)C1", "note": "(centres undefined)", "Percent Effect": -11.39}, {"smiles": "c1nc2c(c(NC3CCc4ncnn4C3)n1)CCC2", "note": "(centres undefined)", "Percent Effect": -6.936}, {"smiles": "Clc1cccc(N2CCC(NCc3ncc[nH]3)C2)c1", "note": "(centres undefined)", "Percent Effect": -6.784}, {"smiles": "CC(O)C1CCN(C(=O)CCOc2ccccc2F)CC1", "note": "(centres undefined)", "Percent Effect": 86.99}, {"smiles": "CCc1nnc2n1CCN(Cc1csc(-c3cnn(C)c3)n1)C2", "Percent Effect": -17.9}, {"smiles": "FC(F)(F)C1CCc2nnc(CNCc3ccsc3)n2C1", "note": "(centres undefined)", "Percent Effect": 11.3}, {"smiles": "Cc1cc(C[S+]([O-])CC(=O)NCc2cccs2)no1", "note": "(centres undefined)", "Percent Effect": -0.248}, {"smiles": "CC1COCCN1Cc1nc(-c2ccsc2)no1", "note": "(centres undefined)", "Percent Effect": 130}, {"smiles": "CCSCCC(=O)NCCn1nc2ccccn2c1=O", "Percent Effect": -5.498}, {"smiles": "O=C(NCc1cc[nH]n1)N1CCCCC(N2CCCC2)C1", "note": "(centres undefined)", "Percent Effect": 0.854}, {"smiles": "CCCC(O)CN1CCC(=O)N(Cc2ccccc2)Cc2ccccc21", "note": "(centres undefined)", "Percent Effect": 123.8}, {"smiles": "O=C(NCC1(N2CCOCC2)CCSC1)Nc1ccccn1", "note": "(centres undefined)", "Percent Effect": 27.17}, {"smiles": "CS(=O)(=O)N1CCc2nc(NC(=O)Nc3c(F)cccc3F)sc2C1", "Percent Effect": -13.59}, {"smiles": "c1ccc(C(Cn2cccn2)Nc2cnccn2)cc1", "note": "(centres undefined)", "Percent Effect": 93.79}, {"smiles": "Cn1cnnc1S(=O)(=O)Cc1cc(Cl)c2c(c1)OCCO2", "Percent Effect": -9.232}, {"smiles": "CC(C)N1CCn2c(COCC3CCOCC3)cnc2C1C.O=C(O)C(F)(F)F", "note": "(centres undefined)", "Percent Effect": 6.159}, {"smiles": "Cc1cnn(CC2CCCCN2Cc2nccn2CC(F)(F)F)c1", "note": "(centres undefined)", "Percent Effect": 101.7}, {"smiles": "c1ccc(C(c2ccccc2)N2CCN(CCn3cncn3)CC2)cc1", "Percent Effect": 0.8212}, {"smiles": "Cn1cc(CC(=O)N2CCOC(c3nc(C(C)(C)C)n[nH]3)C2)cn1", "note": "(centres undefined)", "Percent Effect": -9.292}, {"smiles": "O=C(Cc1ccccc1)N1CCC2(CC(=O)N(c3cccc(F)c3)C2)C1", "note": "(centres undefined)", "Percent Effect": -7.146}, {"smiles": "O=C(NCCCn1cccn1)c1csc2c1CCCC2", "Percent Effect": -1.067}, {"smiles": "CCOc1cc(F)ccc1NS(=O)(=O)c1cc(C)c(C(=O)O)s1", "Percent Effect": 9.69}, {"smiles": "COCCN1CCN(Cc2nc3c(s2)CCCC3)[C@H]2CS(=O)(=O)C[C@H]21", "Percent Effect": -3.056}, {"smiles": "O=S(=O)(C1CC1)N1CCOCC2(CN(c3ncccn3)CCO2)C1", "note": "(centres undefined)", "Percent Effect": -5.762}, {"smiles": "CNC(=O)Cc1ccc(-n2ccnc2-c2ccc(C(=O)O)s2)cc1", "Percent Effect": -11.42}, {"smiles": "Cn1nc2c(cc1=O)CN(Cc1ccc(-n3cccn3)cc1)CC2", "Percent Effect": 6.074}, {"smiles": "COc1ccc(F)cc1CN1CCC(O)(CN2CCCCC2)C1", "note": "(centres undefined)", "Percent Effect": 8.228}, {"smiles": "O=C(c1ccoc1)N1CCC2(C1)CN(c1ncc(F)cn1)C2", "Percent Effect": 0.03212}, {"smiles": "CCOc1cc(Cl)ccc1CNC(=O)N1CCCC(CO)C1", "note": "(centres undefined)", "Percent Effect": -9.935}, {"smiles": "CN(Cc1ccncc1)C1CC2(CCN(c3ncc(F)cn3)CC2)C1.O=C(O)C(F)(F)F.O=C(O)C(F)(F)F", "Percent Effect": -2.894}, {"smiles": "CN(C)C(=O)c1ccccc1NC(=O)N(C)Cc1ccccc1O", "Percent Effect": -13.22}, {"smiles": "CC(O)CN1CCN(C(=O)c2cccc(CC#N)c2)CC1", "note": "(centres undefined)", "Percent Effect": 0.248}, {"smiles": "C=C(C)COc1cccc(C(=O)N2CCC3(CCOCC3)CC2)c1", "Percent Effect": 0.8095}, {"smiles": "CCn1cc(S(=O)(=O)NCC(OC)c2ccccc2)cn1", "note": "(centres undefined)", "Percent Effect": 8.527}, {"smiles": "CN(CCc1ccccn1)C(=O)c1ccccc1F", "Percent Effect": -16.13}, {"smiles": "CCC(=O)N1CCCC1c1nccnc1Nc1nc(C)cc(C)n1", "note": "(centres undefined)", "Percent Effect": 4.912}, {"smiles": "Cc1nn(C)c(N(C)C)c1CNCCC(=O)NC1CCCC1", "Percent Effect": 122.8}, {"smiles": "CNC(=O)CS(=O)(=O)Cc1ccc(OC)c(F)c1", "Percent Effect": -52.3}, {"smiles": "CC(C)n1c(C2CCCN(CC(=O)NC(N)=O)C2)nc2ccccc21", "note": "(centres undefined)", "Percent Effect": -22.16}, {"smiles": "Cc1n[nH]cc1CNc1ccc2c(c1)N(C(=O)OC(C)(C)C)CCC2", "Percent Effect": -11.3}, {"smiles": "Nc1cc(C(=O)N2CCOC(Cc3cccc(C(F)(F)F)c3)C2)ccn1", "note": "(centres undefined)", "Percent Effect": -0.1683}, {"smiles": "CC(C)CCn1cc(C(C(=O)O)N2CCC(c3ccncc3)CC2)cn1", "note": "(centres undefined)", "Percent Effect": 105.9}, {"smiles": "Cc1cc(CC2COCCN(CCc3ccccc3)C2)ncn1", "note": "(centres undefined)", "Percent Effect": 136.2}, {"smiles": "Cc1ncsc1C(=O)N1CCc2[nH]nc(-c3ccc4c(c3)OCO4)c2C1", "Percent Effect": -9.39}, {"smiles": "Cc1cc(C[C@@H]2CCC[C@H]2NCc2ccccc2F)on1.O=C(O)CC(O)(CC(=O)O)C(=O)O", "Percent Effect": 109.7}, {"smiles": "COCCOc1ccc(NC(=O)N(CCCO)CC(C)(C)C)cn1", "Percent Effect": 7.116}, {"smiles": "Cc1cccc(C(=O)N2CCC3(CC(C(=O)N(C)C(C)C)=NO3)C2)c1", "note": "(centres undefined)", "Percent Effect": 115.7}, {"smiles": "CO[C@@H]1CC[C@H]2[C@H]1OCCN2Cc1ccc(F)cc1.O=C(O)C(F)(F)F", "Percent Effect": 109.6}, {"smiles": "COCCC(=O)N1CCN(CC2CC2)c2nc(C)ccc2C1.O=C(O)C(F)(F)F", "Percent Effect": -15.14}, {"smiles": "O=C(O)C(F)(F)F.O=C(c1cnccn1)N1CCCC2(COCCN(CC3CC3)C2)C1", "note": "(centres undefined)", "Percent Effect": -6.241}, {"smiles": "CC(=O)NC1CCCN(C(=O)CCc2cccnc2)C1", "note": "(centres undefined)", "Percent Effect": 16.44}, {"smiles": "FC(F)(F)CCc1ccnc(N2CCN(Cc3ccccn3)CC2)n1", "Percent Effect": 5.215}, {"smiles": "O=C(NCc1csc(-c2cccs2)n1)C1NCCc2[nH]cnc21", "note": "(centres undefined)", "Percent Effect": -2.948}, {"smiles": "Cc1noc(C(C)C)c1C(=O)NCCCN1CCNCC1.Cl", "Percent Effect": 114.5}, {"smiles": "COCC(=O)Nc1cc(S(=O)(=O)C(F)(F)F)ccc1OC", "Percent Effect": 4.656}, {"smiles": "CC(=O)N[C@H]1CCN(c2nc(C)nc3c2c(C)nn3C)C1", "Percent Effect": -0.02014}, {"smiles": "CCN(CC)CCn1ccnc1-c1[nH]cnc1C", "Percent Effect": 9.707}, {"smiles": "Nc1nccnc1C(=O)N1CC(OCc2cccc3ccccc23)C1", "Percent Effect": -5.576}, {"smiles": "OC(COCc1ccco1)CSc1nnc2ccccn12", "note": "(centres undefined)", "Percent Effect": -3.086}, {"smiles": "Cn1c(SCC(N)=O)nnc1-c1csc2c1CCCC2", "Percent Effect": 119.7}, {"smiles": "O=C(O)C(F)(F)F.O=C(O)C(F)(F)F.c1csc(CN2CCO[C@H]3[C@H](OCCN4CCCC4)CC[C@@H]32)n1", "Percent Effect": 6.605}, {"smiles": "Cc1ccc(F)c2c1N(C(=O)Cc1c(C)nn(C)c1C)CCC2", "Percent Effect": 55.91}, {"smiles": "COCCn1ccc(NC(=O)Nc2ccncc2)n1", "Percent Effect": 5.636}, {"smiles": "O=C1CNCC(C(=O)N2CC(Oc3ccccc3Cl)C2)N1", "note": "(centres undefined)", "Percent Effect": -5.2}, {"smiles": "CCCC(Nc1c(C#N)c(=O)n(C)c(=O)n1C)c1ccc(F)cc1F", "note": "(centres undefined)", "Percent Effect": -0.1424}, {"smiles": "CC(C)C(Sc1nnnn1C1CC1)C(=O)NCc1ccccc1", "note": "(centres undefined)", "Percent Effect": 90.27}, {"smiles": "Cc1ccc(C(=O)NC(CN2CCCC2)c2ccccc2)c(=O)[nH]1", "note": "(centres undefined)", "Percent Effect": -7.426}, {"smiles": "CC(CNCc1ccc(Cl)c(Cl)c1)Oc1ccccn1.Cl", "note": "(centres undefined)", "Percent Effect": 9.6}, {"smiles": "CN(C)C(C(=O)N1CCCN(C(=O)C2CCC2)CC1)c1ccccc1F", "note": "(centres undefined)", "Percent Effect": -11.1}, {"smiles": "CC(=O)N1CCN(CCNS(=O)(=O)c2ccc(F)c(F)c2)CC1", "Percent Effect": 114.9}, {"smiles": "COCc1ccc(C(=O)N2CCN(CC(C)O)CC2)cc1", "note": "(centres undefined)", "Percent Effect": 108.5}, {"smiles": "COCc1cn(CC2CCN(Cc3nc(C)c[nH]3)CC2)nn1", "Percent Effect": 122.2}, {"smiles": "Cc1ccc(-c2noc(CN3CC(n4cc(C)cn4)C3)n2)cc1", "Percent Effect": 109}, {"smiles": "Cc1nc2c(c(NC(C)C)n1)CCN(Cc1cccnc1)CC2.O=C(O)C(F)(F)F.O=C(O)C(F)(F)F", "Percent Effect": -13.98}, {"smiles": "NC(=O)C1(CCCc2cccnc2)CCCN(c2ncccn2)C1", "note": "(centres undefined)", "Percent Effect": -4.242}, {"smiles": "CCC(C)NC(=O)c1ccc(NC(=O)CCc2ccncc2)c(C)c1", "note": "(centres undefined)", "Percent Effect": -8.958}, {"smiles": "CN1CCN(c2ncnc3c2CCN(C(=O)c2cccn2C)CC3)CC1", "Percent Effect": 1.463}, {"smiles": "CCc1cccc(CC)c1NC(=O)c1ccccc1N(C)S(C)(=O)=O", "Percent Effect": 109.8}, {"smiles": "Cc1nn(C)c(C)c1C1CCCN1CCCc1nc2ccccc2o1", "note": "(centres undefined)", "Percent Effect": 0.8066}, {"smiles": "Cc1ccccc1C(C(=O)N(C)CCc1cnn(C)c1)N(C)C", "note": "(centres undefined)", "Percent Effect": -25.6}]}]}
